VP16 counter: inhibits Gal4-VP16 luciferase reporter, ROR gamma counter-screen; AID 2546; Potency, µM (top dose mostly 53.6 µM), most hits filed as inhibitors; 310,000 compounds, 3.5% hits; Drosophila S2 Gal4-VP16 UAS-luciferase, luminescence, 20 h;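 further: Gal4-VP16 expression switched on by copper sulfate through the metallothionein promoter; nearly all actives have a fitted effect of over 50% in size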
TGFb inhibitor: TGF-b pathway inhibition. AID 588855. 410,000 compounds, 1.2% hits. Potency, µM (doses to about 46.1 µM), usual class: inhibitors. HepG2 CAGA-GFP TGF-b/SMAD3 reporter, GFP fluorescence, 18 h; TGF-beta stimulated, 500 pg/mL final; further: nearly all actives have a fitted effect of over 65% in size
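Using HEPG2 CAGA-GFP reporter cells at 1000 cells/well, we pinned test compounds, stimulated with recombinant TGF-beta (500 pg/mL final) and measured total well GFP after 18 h.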
S2 tox: viability counter-screen for ATXN expression inhibitors | S2 cells (HEK-293 line with an ATXN2-luciferase reporter) viability, CellTiter-Fluor protease fluorescence, 24 h | Potency, µM (series often up to 56.7 µM), hits mostly cytotoxic | 400,000 compounds, 0.49% hits | AID 651635; further: nearly all actives have a fitted effect of over 40% in size
RORg inh: blocks mouse ROR gamma transcriptional activity; P51450; Potency, µM (series often up to 53.6 µM), hits mostly inhibitors; AID 2551; 310,000 compounds, 5.4% hits; Drosophila S2 Gal4-RORgamma UAS-luciferase reporter, 20 h; further: nearly all actives have a fitted effect of over 60% in size
Target sequence (P51450 whole entry, looked up, the tested form may be a part): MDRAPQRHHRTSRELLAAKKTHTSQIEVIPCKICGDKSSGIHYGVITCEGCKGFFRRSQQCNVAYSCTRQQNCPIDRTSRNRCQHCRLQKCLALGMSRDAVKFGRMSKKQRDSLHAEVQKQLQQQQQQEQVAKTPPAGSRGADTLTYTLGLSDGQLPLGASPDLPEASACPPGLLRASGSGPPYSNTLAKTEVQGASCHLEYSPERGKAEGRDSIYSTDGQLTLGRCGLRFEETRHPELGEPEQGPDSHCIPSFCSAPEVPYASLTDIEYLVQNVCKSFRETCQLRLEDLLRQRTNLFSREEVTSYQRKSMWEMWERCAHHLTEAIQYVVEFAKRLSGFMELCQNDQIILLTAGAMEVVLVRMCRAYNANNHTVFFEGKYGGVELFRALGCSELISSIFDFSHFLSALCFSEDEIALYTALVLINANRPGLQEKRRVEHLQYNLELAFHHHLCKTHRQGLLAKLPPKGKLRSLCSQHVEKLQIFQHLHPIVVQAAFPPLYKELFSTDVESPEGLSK
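A Gal4/UAS one-hybrid system in insect cells: metallothionein-promoter Gal4–ROR gamma fusion plus Photinus luciferase reporter. Copper sulfate 700 uM final, 20 hr ambient incubation, luminescent detection after 10 min with reagent.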
ATXN2 expr inh: reduces ATXN2 reporter expression in HEK-293 cells; HEK-293 ATXN2-luciferase reporter, luminescence, 24 h; AID 1745845; Potency, µM (top dose mostly 57 µM), hits mostly inhibitors; 360,000 compounds, 0.72% hits; further: nearly all actives have a fitted effect of over 55% in size
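qHTS (up to 57 uM final) was run with 24 h compound exposure of reporter cells at 37 °C. Each well was multiplexed: SteadyGlo luminescence measured ATXN2-luciferase expression after a fluorogenic Gly-Phe-AFC viability readout (25 uM final).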
HepG2 tox: HepG2 cytotoxicity, counter-screen for TGF-b inhibitors; HepG2 CAGA-GFP viability, ATP luminescence, 18 h; Potency, µM (titrated, usually from 46.1 µM), actives largely listed as cytotoxic; 410,000 compounds, 0.76% hits; AID 588856
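CellTiter-Glo luminescence gave cytotoxicity after 18 hours at 37 degrees C. The cells were HepG2 CAGA-GFP in 1% FBS DMEM, stimulated with 500 pg/mL TGF-beta after compound addition. %Activity was normalised to no-cell wells (complete cell-killing) and DMSO (no toxicity), and curves were fitted and classified.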
Hits are given with their value; n = inactive; u = inconclusive; x = no result given; [ ] = another dose, or the depositor's remark. A selection: hits, their analogues and other compounds. The true share with any hit is near 6.3%. The call rests on the fitted dose curve; in most records, active means well fitted curve in the direction sought with a large enough effect; inconclusive means small, poorly fitted or top-dose-only effect, or another doubt; inactive means no such curve, though single readings can be large; an effect the other way counts as inactive or inconclusive.

SMILES	VP16 counter	TGFb inhibitor	S2 tox	RORg inh	ATXN2 expr inh	HepG2 tox
OC[C@@H]1[C@@H](c2ccc(F)cc2)C(c2ccc(F)cc2)=NN1c1ccccc1	n	x	x	n	x	x
CC[C@@H]1O[C@]2(C=C[C@@H]1C)C[C@H]1C[C@H](CC=C(C)[C@@H](O[C@@H]3C[C@H](OC)[C@H](O[C@@H]4C[C@H](OC)[C@H](O)[C@H](C)O4)[C@H](C)O3)[C@@H](C)C=CC=C3CO[C@@H]4[C@@H](O)C(C)=C[C@@H](C(=O)O1)[C@]34O)O2	n	x	16µM	n	x	x
O=C(Nc1ccc(Cl)c(Cl)c1)Nc1ccc(Br)cc1F	13µM	u	u	u	u	n
CN(C1=C(N2CCOCC2)C(=O)c2ccccc2C1=O)c1ccccc1	n	10µM	u	14.1µM	n	n
Cc1cccc(NC(=S)N(CCN2CCOCC2)Cc2ccccc2F)c1	n	n	n	12.6µM	n	n
Cc1ccc2nc(-c3ccc(SCC(=O)Nc4nc(C)cs4)nc3)[nH]c2c1	u	n	n	n	n	n
O=C(Nc1nccs1)c1cc([N+](=O)[O-])ccc1Cl	x	n	u	x	x	n
N#Cc1ccccc1S(=O)(=O)N1CCN(CC(O)CN2CCOCC2)CC1 (configuration not stated)	x	n	n	x	n	n
CCc1ccc(OCC(=O)NC(=S)Nc2cccc(CO)c2)c(Br)c1	10µM	n	n	11µM	n	n
COc1cccc(C(=O)NC(=S)Nc2ccc(Cl)c(C(=O)O)c2)c1	n	n	n	n	n	n
N=c1c2c(-c3ccccc3)c(-c3ccccc3)n(Cc3ccco3)c2ncn1Cc1ccco1	28.2µM	n	u	u	u	n
Cc1ccc(NC(=O)c2ccoc2C)cc1C	n	n	n	n	n	n
CC1(C)S/C(=N/N=C/c2cccs2)NC1=O	5µM	n	n	0.79µM	n	n
CC1Cc2ccccc2N1C(=S)NC(=O)c1ccco1 (configuration not stated)	3.98µM	n	n	4.47µM	n	n
CC(=O)OCOC(=O)CNc1ccccc1OCCOc1ccccc1NCC(=O)OCOC(C)=O	n	x	x	u	x	x
CC1=CC2=NC(=O)/C(=C\c3cccn3CCOc3ccc(C)c(C)c3)C(=N)N2O1	u	n	n	n	n	n
OC[C@@H]1O[C@H](O)[C@H](O)[C@@H](O)[C@@H]1O	n	x	x	n	x	x
COc1ccc(CCNc2ncnc3sccc23)cc1OC	0.631µM	n	n	u	n	n
O=C1Nc2ccccc2/C1=C/c1cnc(-c2ccccc2)[nH]1	n	n	x	n	n	n
CCN(CC)S(=O)(=O)c1cccc(C(=O)N/N=C(\C)c2ccc(O)cc2O)c1	n	n	x	12.6µM	2.38µM	n
Cc1ccc(-c2nc3ncccc3o2)cc1NC(=O)c1ccc(-c2ccc(Cl)cc2)o1	x	n	n	x	n	n
Nc1c(Cl)cc(C2=NCCn3c2c2ccc([N+](=O)[O-])cc2[n+]3[O-])cc1Cl	x	11.2µM	u	x	u	n
Cc1onc(-c2c(F)cccc2Cl)c1C(=O)Nc1ccc(OC(C)C)cc1	x	n	n	x	n	n
CC1=NN(c2nc3ccccc3[nH]2)C(=O)/C1=C/N(C)C	u	n	n	5.01µM	u	1.58µM
O=C(CNC(=O)c1ccccc1)N=Nc1c(O)[nH]c2ccc(Br)cc12	u	n	n	n	n	n
SMILES	VP16 counter	TGFb inhibitor	S2 tox	RORg inh	ATXN2 expr inh	HepG2 tox
O=C(c1ccc(F)cc1)N1CCN(S(=O)(=O)c2ccc3c(c2)OCCO3)CC1	x	n	n	x	x	n
CCCCNC(=S)Nc1ccc(-c2nc3ccc(C)cc3s2)cc1	u	n	n	3.2µM	n	n
COc1cccc(CNc2nc3cc(C(C)=C(C)C)sc3c(=O)n2C)c1	x	u	n	x	n	n
CCC1=NN(C(=O)CCc2ccc3c(c2)OCO3)C(O)(C(F)(F)F)C1 (configuration not stated)	n	n	n	11.2µM	n[11.3 µM]	n
COc1cc(=O)n2c(c1C(=O)N(C)Cc1cscn1)CCN(C(=O)c1ccc(C)cc1C)CC2	x	x	n	x	x	x
CC(C)CC(=O)NC(=S)N(Cc1ccccc1)Cc1ccccc1	6.3µM	n	n	3.2µM	n	n
CCN(CC)S(=O)(=O)c1cc(OC)ccc1N=Nc1ccc(O)c2ncccc12	1.26µM	u	x	1.26µM	x	n
O=C(N/N=C/c1cccnc1)c1ccc(Cn2cc([N+](=O)[O-])cn2)o1	n	n	n	n	n	n
